Assay [1] in a line: STM_H9_NormalizedViability: Cytotoxicity Assessment at 120 hours in the Stemina devTOX quickPredict H9 human embryonic stem cell (hESC)-based Assay (AID 2283784). Put shortly:
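Pluripotent H9 hESCs were exposed, with chemical and media replaced every 24 h. Viability was read by CellTiter-Fluor fluorescence, background-corrected and normalized to the 0.1% DMSO neutral control per plate. Loss of signal was fitted.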

Assay [2] is described as follows: ACEA_ER_AUC_viability: ACEA Biosciences xCELLigence Real-Time Cell Analysis on Estrogen Receptor Agonism for Viability (AID 2283782).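 Note: continuous compound exposure with impedance area under curve over 80 h; hit means loss of impedance signal meaning reduced cell growth or viability.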 Put shortly:
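T47D cells preconditioned in phenol red-free RPMI with charcoal-stripped FBS, then dosed with 8-point 1:4 series from 100 uM (up to 0.5% DMSO). Impedance monitored up to ~80 h; area-under-curve loss versus DMSO taken as viability.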

The target of a further assay is AR (gene 367) (UniProt P10275). The assay is described as follows: ACEA_AR_agonist_80hr: ACEA Biosciences xCELLigence Real-Time Cell Analysis on Androgen Receptor Agonism for Proliferation (AID 2283783).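 Note: hits increase impedance growth signal above DMSO baseline.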 Put shortly:
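Proliferation of 22Rv1 prostate cancer cells tracked by electrical impedance, endpoint taken at 80 hours after dosing. Eight-point 1:4 dilutions from 100 uM maximum final, duplicate; testosterone and MG132 as positive controls, assay media as negative.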

The subject of assay [3] is zebrafish Estrogen Receptor (ESR2A), gene 317734. The assay is described as follows: ATG_zfER2a_XSP1: Attagene TRANS-FACTORIAL Multi-Species (XSP1) HepG2 Assay for zebrafish Estrogen Receptor (ESR2A) (AID 2283778). The method, boiled down: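 HepG2 cells transiently transfected with GAL4-UAS reporter units driven by a zebrafish ESR2A–Gal4 chimera; 24 h compound exposure with 3 nM 6-alpha-fluorotestosterone present. Reporter mRNA measured by RT-PCR with fluorescent capillary electrophoresis, fitted positive versus DMSO.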

The test system of assay [4] is frog Estrogen Receptor (ESR1), gene 398734. The assay is described as follows: ATG_frER1_XSP1: Attagene TRANS-FACTORIAL Multi-Species (XSP1) HepG2 Assay for frog Estrogen Receptor (ESR1) (AID 2283777). Put shortly: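 HepG2 cells transiently transfected with frog ER–GAL4 chimera and GAL4-UAS reporter, with 3 nM 6-alpha-fluorotestosterone present; 24 h dosing, reporter mRNA quantified by RT-PCR and capillary electrophoresis, gain of signal versus DMSO.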

Assay [5] addresses chicken Estrogen Receptor (ESR1), ESR1 (gene 396099) (UniProt P06212). The assay is described as follows: ATG_chERa_XSP1: Attagene TRANS-FACTORIAL Multi-Species (XSP1) HepG2 Assay for chicken Estrogen Receptor (ESR1) (AID 2283779). The method, boiled down: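 HepG2 cells transiently transfected with GAL4-UAS reporter units for chimeric chicken ERα-Gal4, dosed 24 h with 3 nM 6-alpha-fluorotestosterone present. Reporter mRNA by RT-PCR and capillary electrophoresis; gain-of-signal fit versus DMSO.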

In assay [6] the target is Estrogen receptor (Homo sapiens) (UniProt P03372). Description: ATG_hERa_XSP1: Attagene TRANS-FACTORIAL Multi-Species (XSP1) HepG2 Assay for human Estrogen Receptor (ESR1) (AID 2283780). The method, boiled down:
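HepG2 cells transiently transfected with GAL4-UAS reporter units and chimeric NR-Gal4 constructs; 24 h after dosing, reporter mRNA quantified by RT-PCR and capillary electrophoresis. Medium contained 3 nM 6-alpha-fluorotestosterone; activity fitted as gain-of-signal versus DMSO.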

Assay [7] relates to turtle Estrogen Receptor (ESR1), gene 101933533. The assay is described as follows: ATG_trERa_XSP1: Attagene TRANS-FACTORIAL Multi-Species (XSP1) HepG2 Assay for turtle Estrogen Receptor (ESR1) (AID 2283781). The method, boiled down:
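Turtle ERa as a GAL4 chimera in transiently transfected HepG2 cells; reporter mRNA quantified 24 h after dosing by RT-PCR and capillary electrophoresis. 3 nM 6-alpha-fluorotestosterone present; gain of signal versus DMSO.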

For assay [8], the system named is turtle Androgen Receptor (AR), gene 101947425. The assay is described as follows: ATG_trAR_XSP1: Attagene TRANS-FACTORIAL Multi-Species (XSP1) HepG2 Assay for turtle Androgen Receptor (AR) (AID 2283786). Put shortly: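 HepG2 cells transiently transfected with a turtle AR–GAL4 chimera and GAL4-UAS reporter, co-treated with 3 nM 6-alpha-fluorotestosterone for partial stimulation. Reporter mRNA is quantified at 24 h by RT-PCR and capillary electrophoresis, gain-of-signal versus DMSO.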

Inconclusive results are not listed. Some compounds were tested as several samples or in several runs, with calls that do not always agree. The source made the active and inactive calls. Rule for the calls: active = hit-call score of the fitted dose curve at least 0.9, where 1 is the maximum; inconclusive = response in the unintended direction; inactive = score below 0.9.

chicken Estrogen Receptor (ESR1), ESR1 (gene 396099), sequence (P06212 whole entry, looked up, the tested form may be a part): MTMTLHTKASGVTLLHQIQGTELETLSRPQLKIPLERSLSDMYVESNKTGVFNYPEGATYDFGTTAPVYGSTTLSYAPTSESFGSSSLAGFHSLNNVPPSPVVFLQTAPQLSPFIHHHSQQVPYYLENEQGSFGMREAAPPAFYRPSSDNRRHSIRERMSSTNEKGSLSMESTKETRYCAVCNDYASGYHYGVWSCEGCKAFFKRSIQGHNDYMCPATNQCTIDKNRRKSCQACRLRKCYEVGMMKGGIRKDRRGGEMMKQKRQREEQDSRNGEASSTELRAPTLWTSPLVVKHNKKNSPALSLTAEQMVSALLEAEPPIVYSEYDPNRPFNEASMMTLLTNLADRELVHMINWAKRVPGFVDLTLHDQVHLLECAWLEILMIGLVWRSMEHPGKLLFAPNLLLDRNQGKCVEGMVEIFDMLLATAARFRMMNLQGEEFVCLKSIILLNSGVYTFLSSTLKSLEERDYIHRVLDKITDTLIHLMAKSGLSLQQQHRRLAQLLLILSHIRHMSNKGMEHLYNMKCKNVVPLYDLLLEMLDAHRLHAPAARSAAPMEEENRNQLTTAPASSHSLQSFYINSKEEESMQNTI
Estrogen receptor (Homo sapiens), sequence (P03372 whole entry, looked up, the tested form may be a part): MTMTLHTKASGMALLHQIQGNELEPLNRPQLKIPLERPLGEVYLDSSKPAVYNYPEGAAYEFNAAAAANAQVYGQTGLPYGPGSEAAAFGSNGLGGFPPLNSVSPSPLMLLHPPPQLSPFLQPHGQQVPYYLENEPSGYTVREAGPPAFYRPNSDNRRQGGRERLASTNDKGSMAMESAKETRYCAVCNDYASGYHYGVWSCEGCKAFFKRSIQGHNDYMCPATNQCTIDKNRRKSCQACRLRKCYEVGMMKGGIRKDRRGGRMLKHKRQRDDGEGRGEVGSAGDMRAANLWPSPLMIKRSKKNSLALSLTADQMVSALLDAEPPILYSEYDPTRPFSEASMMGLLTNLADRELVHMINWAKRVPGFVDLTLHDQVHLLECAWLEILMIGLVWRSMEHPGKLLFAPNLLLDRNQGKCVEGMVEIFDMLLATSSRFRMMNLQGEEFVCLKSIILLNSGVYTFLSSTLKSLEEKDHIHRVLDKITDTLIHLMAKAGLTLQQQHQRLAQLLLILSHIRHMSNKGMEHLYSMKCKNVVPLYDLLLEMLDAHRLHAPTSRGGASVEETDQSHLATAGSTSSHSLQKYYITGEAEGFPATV
AR (gene 367), sequence (P10275 whole entry, looked up): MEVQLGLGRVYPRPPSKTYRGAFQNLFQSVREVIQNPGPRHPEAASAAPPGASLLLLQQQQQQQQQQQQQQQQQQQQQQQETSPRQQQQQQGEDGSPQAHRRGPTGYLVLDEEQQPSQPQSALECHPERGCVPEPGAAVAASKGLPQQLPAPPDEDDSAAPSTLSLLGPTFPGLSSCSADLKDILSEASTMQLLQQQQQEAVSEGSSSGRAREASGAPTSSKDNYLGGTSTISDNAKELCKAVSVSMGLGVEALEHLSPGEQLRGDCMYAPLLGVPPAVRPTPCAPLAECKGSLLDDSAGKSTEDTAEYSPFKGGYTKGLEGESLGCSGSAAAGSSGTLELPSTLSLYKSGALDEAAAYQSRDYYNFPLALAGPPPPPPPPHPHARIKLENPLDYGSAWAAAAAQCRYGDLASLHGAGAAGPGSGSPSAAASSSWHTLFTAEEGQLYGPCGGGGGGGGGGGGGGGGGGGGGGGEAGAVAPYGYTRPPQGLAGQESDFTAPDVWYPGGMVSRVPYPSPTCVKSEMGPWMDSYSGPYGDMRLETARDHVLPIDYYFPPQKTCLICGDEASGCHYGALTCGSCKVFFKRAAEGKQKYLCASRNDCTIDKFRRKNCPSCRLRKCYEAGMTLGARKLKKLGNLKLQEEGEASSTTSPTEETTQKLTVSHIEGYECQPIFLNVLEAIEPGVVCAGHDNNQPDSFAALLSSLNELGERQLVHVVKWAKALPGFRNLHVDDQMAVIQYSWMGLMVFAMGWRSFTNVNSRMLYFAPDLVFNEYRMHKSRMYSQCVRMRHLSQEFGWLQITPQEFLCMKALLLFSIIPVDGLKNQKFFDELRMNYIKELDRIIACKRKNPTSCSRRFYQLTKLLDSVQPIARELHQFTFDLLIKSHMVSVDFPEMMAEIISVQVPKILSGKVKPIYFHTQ

Consider `COc1nc(NC(C)C)nc(NC(C)C)n1`, for which, in assay [1], the result was inactive.

For the compound `CCOC(=O)C(Cl)Cc1cc(-n2nc(C)n(C(F)F)c2=O)c(F)cc1Cl` (stereo not drawn), in assay [2], the result was inactive.

For `CC1=C(C(=O)Nc2ccccc2)SCCO1`, the result with AR (gene 367) was inactive.

`COC(=O)c1ccccc1C(=O)OC`: the result in assay [2] and in assay [1] was inactive.

In the case of `Cc1cc(Cl)ccc1OCC(=O)O`, in the assay with AR (gene 367), the compound was classed as inactive.

For the compound `O=C(Nc1ccccc1)Nc1ccnc(Cl)c1`, the AC50 (in general, the concentration at which the activity in the assay is half-maximal) in assay [2] is 81.3 µM (active).

Regarding `C=CCC1=C(C)C(OC(=O)C2C(C=C(C)C)C2(C)C)CC1=O` (stereo not drawn), in assay [2], the AC50 is 87.8 µM (active) [middle of 5 runs] and the call was inactive.

Turning to `CCCCNC(=O)OCC#CI`, in assay [3], the call was inactive. In assay [2], the half-maximal activity concentration (AC50) is 5.58 µM (active).

Take `COP(=S)(OC)Oc1nc(Cl)c(Cl)cc1Cl`: the AC50 was 31 µM (active) in assay [4]; 27.8 µM (active) in assay [5]; 27.1 µM (active) in [6]; 27.9 µM (active) in [7]; 79 µM (active) in [2]; 25.3 µM (active) in assay [8].

In the case of `Fc1ccc(Oc2ccnc3cc(Cl)cc(Cl)c23)cc1`, the concentration at half-maximal activity (AC50) in [2] was 80.2 µM (active).

As for `COC(=O)N(OC)c1ccccc1COc1ccn(-c2ccc(Cl)cc2)n1`, the call in assay [4], in [3], in assay [6] and in assay [7] was inactive. Further, the AC50 in assay [2] is 92.3 µM (active); in assay [1], 0.5 µM (active).

Consider `CC(C)Oc1cc(-n2nc(C(C)(C)C)oc2=O)c(Cl)cc1Cl`, for which the concentration at half-maximal activity (AC50) in assay [4] was 7.92 µM (active); in assay [5], 27.2 µM (active); in assay [6], 6.88 µM (active); in [7] it was 20.8 µM (active); in assay [2], 81.9 µM (active). Also, the compound was classed as inactive in [3] and in assay [8].

Regarding `CCCC1COC(Cn2cncn2)(c2ccc(Cl)cc2Cl)O1` (stereo not drawn), the compound was called inactive (in [4]; in assay [3]; in assay [5]; in [6]; in assay [7]; with AR (gene 367)). Also, the values for the half-maximal activity concentration (AC50) in [2] and in [1] were 92.1 µM (active) and 71.2 µM (active), respectively.

On to `CCON=C(CC)C1=C(O)CC(c2c(C)cc(C)cc2C)CC1=O` (stereo not drawn), for which the compound was called inactive in assay [2].

With `C=CC1(C)OC(=O)N(c2cc(Cl)cc(Cl)c2)C1=O` (stereo not drawn), the compound was called inactive in assay [4], in assay [3], in assay [2] and in assay [1]. In addition, the concentration at half-maximal activity (AC50) is 59.9 µM (active) in assay [5], 100 µM (active) in assay [6] and 100 µM (active) in assay [7].

Turning to `CCCCC(CC)COC(=O)c1ccccc1C(=O)OCC(CC)CCCC` (stereo not drawn), the call in [4], in assay [5], in [6], in [7], in assay [2] and in assay [1] was inactive.

Consider `CCNc1nc(Cl)nc(NCC)n1`, for which the outcome in assay [1] was inactive.

As for `C#CCOS(=O)OC1CCCCC1Oc1ccc(C(C)(C)C)cc1` (stereo not drawn), the call in [4] was inactive. Further, the half-maximal activity concentration (AC50) in assay [5] was 26.8 µM (active); in [6] it was 5.29 µM (active); in [7] it was 44.3 µM (active); in [2], 87.4 µM (active); in assay [1] it was 3.86 µM (active); in assay [8], 1.6 µM (active).

In the case of `CON(C)C(=O)Nc1ccc(Cl)c(Cl)c1`, the concentration at half-maximal activity (AC50) in assay [4] is 10.4 µM (active); in assay [5], 27.3 µM (active); in assay [6], 9.61 µM (active); in assay [7] it was 26.7 µM (active). The compound was classed as inactive in assay [3], in assay [2] and in assay [1].
